AMA1 RON2 block: qHTS for Inhibitors of AMA1-RON; Towards Development of Antimalarial Drug Lead: Primary Screen. Plasmodium falciparum AMA1 (3D7) - RON2 peptide interaction. AlphaScreen AMA1-biotinylated RON2 peptide binding. Potency, µM (top dose mostly 58.2 µM), for the others: top-dose activity change, negative = inhibition, actives largely listed as inhibitors. 360,000 compounds, 0.2% hits;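 note: potency is the fitted concentration of half-maximal effect; 0% = vehicle wells and -100% = peptide control; nearly all actives have a fitted effect of over 45% in size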
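AMA1 (3D7) with his tag at 25 nM final met compounds first, then biotinylated RON2 peptide at 25 nM; detection used donor plus acceptor beads, 10 µg/mL apiece, read by AlphaScreen after 30 min at room temperature.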
Cycloheximide cs: Cycloheximide Counterscreen for Small Molecule Inhibitors of Shiga Toxin; cell reporter, cycloheximide protein synthesis inhibition counterscreen; max response, %; 300,000 compounds, 12% hits; in the data active = max response mostly above about 13%, no sharp cut-off; inactive = mostly below about 14%; note: read at 38.3 µM for the half of the compounds with a filed dose; 0% is about no effect
Shiga inhibitor: A qHTS for Small Molecule Inhibitors of Shiga Toxin. Vero cells, Shiga toxin protein synthesis inhibition reporter. inhibition, % at 38.7 µM. 290,000 compounds, 9.2% hits. AID 2315, 2010; in the data active = inhibition mostly above about 28%, no sharp cut-off; inactive = mostly below about 43%; note: 0% is about no effect
Pf growth 48h: Primary qHTS for delayed death inhibitors of the malarial parasite plastid, 48 hour incubation; P. falciparum luciferase growth in erythrocytes, 48 h; Potency, µM (top dose mostly 28.7 µM), for the others: top-dose activity change, negative = inhibition, most hits filed as inhibitors; 310,000 compounds, 5.9% hits; note: potency is the fitted concentration of half-maximal effect; % is set by controls: 0 for no effect and ±100 for the full control effect
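Erythrocytes infected with P. falciparum carrying an integrated firefly luciferase reporter (2% hematocrit, 0.1% parasitemia final) were exposed to compounds in RPMI 1640 with 0.5% Albumax at 37 C, 5% CO2. Growth inhibition was scored as reduced luminescence.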
SARS PLpro yeast: qHTS of Yeast-based Assay for SARS-CoV PLP | S. cerevisiae expressing SARS-CoV PLpro, growth rescue | Potency, µM (highest dose often 32.9 µM), without a hit: top-dose activity, positive = growth rescue, most hits filed as activators | 330,000 compounds, 0.19% hits | AID 485353, 2010; calls by dose curve; note: potency is the fitted concentration of half-maximal effect; 0% is about no effect; nearly all actives have a fitted effect of over 55% in size
Pf growth 96h: Primary qHTS for delayed death inhibitors of the malarial parasite plastid, 96 hour incubation. P. falciparum luciferase reporter growth, 96 h. Potency, µM (doses to about 28.7 µM), inactives show at the highest dose activity change, negative = inhibition, hits mostly inhibitors. 320,000 compounds, 6.9% hits. AID 504834, 2011; note: potency is the fitted concentration of half-maximal effect; % is set by controls: 0 for no effect and ±100 for the full control effect
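96 h incubation, 37 C, 5% CO2, of luciferase-reporter P. falciparum-infected RBCs (2% hematocrit, 0.05% parasitemia final) with test compounds; endpoint luminescence.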
* hit, by the source's call; ? = inconclusive; nt = not tested or not shown; [ ] = another dose, or the depositor's remark. Compounds with a hit are over-represented: about 19% of the library has one in this group of screens. Unless noted, calls come from the whole dose curve; as a rule, active = well fitted curve in the direction sought with a large enough effect; inconclusive = small, poorly fitted or top-dose-only effect, or another doubt; inactive = no such curve, though single readings can be large; an effect the other way counts as inactive or inconclusive.

SMILES | AMA1 RON2 block | Cycloheximide cs | Shiga inhibitor | Pf growth 48h | SARS PLpro yeast | Pf growth 96h
Cc1cccc(NC(=S)N2N=CCC2c2ccccc2)c1 (centres undefined) | 31.5% | 41.8* | 118.7* | nt | -0.8% | ?
CCC(C)c1ccc(O)c(N)c1 (centres undefined) | 41.6% | -0.9 | 20.3 | ? | -9.2% | ?
Cc1cccc(Nc2nc(-c3ccc(F)cc3)cs2)n1 | -8.2% | 45.6* | 104.6* | 152.7% | 1.9% | 11.7µM*
O=C(N/N=C\c1cn[nH]c1-c1ccccc1)c1ccc([N+](=O)[O-])cc1 | 16.9%[2.32 µM] | 6.3 | -2.8 | 19.8% | 3.0% | -5.7%
COC(=O)[C@@H]1C[C@@]2(O)[C@H](O)[C@H](O)[C@H](O)C[C@H]2N1CC(c1ccccc1)c1ccccc1 | 10.7% | -0.8 | -2.0 | 66.1% | -0.2% | 3.4%
C=CCc1cccc2cc(C(=O)Nc3ccc(F)cc3)c(=O)oc12 | -0.6% | 10.6* | 0.0 | 5.7% | 11.4% | 0.0%
CC(=O)c1cccc(NC(=O)CCCSc2ccccc2)c1 | 12.0% | 8.5 | 19.6* | 0.4% | -2.3% | -5.8%
CCCn1c(NCc2cccc(OC)c2O)nc2ccccc21 | -4.1% | 27.9* | 39.2* | 11.7µM* | -3.8% | 106.8%
Cc1ccc(/C=N/c2sc3c(c2C#N)CCC3)s1 | 4.3% | 54.7* | 113.7* | 70.7% | -4.7% | 7.38µM*
Cc1nn(C(C)C(=O)NCCCN(Cc2ccccc2)C(C)C)c(=O)c2c1sc1ccccc12 (centres undefined) | -4.4% | -4.7 | -3.8 | ? | -5.7% | -1.4%
CCOc1cc(C(=O)CCC(=O)OCC(=O)NC(=O)NCC(C)C)ccc1O | -14.0% | 3.3 | 5.1 | ? | -2.8% | 75.2%
COc1cccc(=O)c2c(C)n(-c3cc(C)cc(C)c3)c(C)c12 | -8.4% | -1.6 | -6.6 | 3.29µM* | -14.6% | 2.62µM*
COc1ccc(NC(=S)NNC(=O)c2cccs2)cc1 | 35.5% | 26.5* | 45.9* | 32.1% | -5.1% | 4.8%
CN(CC(=O)Nc1cccc(F)c1)CC(=O)Nc1cccc(S(=O)(=O)N2CCCCC2)c1 | 14.6% | nt | nt | 11.7µM* | -2.8% | ?
CS(=O)(=O)N1CCN(c2cnn(-c3ccccc3)c(=O)c2Cl)CC1 | 12.8% | -4.9 | 3.3 | -1.4% | 0.2% | 40.1%
O=C(Nc1cccc(F)c1)c1ccc(-c2ccccc2Cl)o1 | -8.5% | 66.2* | 105.1* | 50.3% | -67.0% | ?
CCCNc1nc(C)cc(-c2cc(C(=O)Nc3ccccc3)on2)n1 | 2.6% | nt | nt | nt | nt | nt
CC(C)c1ccc(CNCc2ccccc2)cc1 | -6.7% | 32.1* | 59.6* | 19.7% | -3.9% | -28.2%
O=C(NCC(c1ccco1)N1CCOCC1)c1ccc(Cl)cc1 (centres undefined) | -14.1% | nt | nt | 23.1% | -0.5% | 45.9%
O=[N+]([O-])c1cc(/C=N/O)ccc1Oc1ccccc1Cl | -14.0% | 52.5* | 50.1* | 94.7% | -2.3% | -9.0%
CCCCC(=O)NS(=O)(=O)c1ccc(N=NN2CCOCC2)cc1 | 5.7% | -2.1 | -9.5 | 13.6% | ? | 22.6%
CC1CCN(S(=O)(=O)c2ccc(C(=O)Nc3sccc3C(N)=O)cc2)CC1 | -5.0% | 17.0 | 15.6 | ? | 1.9% | 8.28µM*
COc1ccc(CNC(=O)c2nccnc2CO)cc1 | 4.0% | 1.7 | -4.7 | 19.1% | 1.5% | 8.28µM*
CC1(C)CC(N2CCN(Cc3ccccc3)CC2)=CC(=[N+]2CCCCC2)C1 | -25.6% | -0.2 | -2.9 | 0.828µM* | 0.9% | 0.522µM*
Cc1ccc(NC(=S)N2CCCCCC2)c(C)c1 | 11.1% | 18.2* | 25.3 | 18.2% | 3.7% | -29.0%
SMILES | AMA1 RON2 block | Cycloheximide cs | Shiga inhibitor | Pf growth 48h | SARS PLpro yeast | Pf growth 96h
CC(C(=O)NCCSCc1cccc(Cl)c1)N(c1ccccc1)S(C)(=O)=O (centres undefined) | 3.9% | -6.1 | -13.9 | -22.1%[0.00184 µM] | 0.6% | ?
Cc1ccc(C)c(NC(=O)CN(C)C(=O)c2cc3ccccc3oc2=O)c1 | 4.3% | nt | nt | nt | 0.9% | nt
CS(=O)(=O)N1CCc2cc(C(=O)N3CCOCC3)ccc21 | 13.2% | 12.0 | -11.5 | 4.0% | -2.1% | 37.4%
Cc1cccnc1Nc1nc(-c2ccc(O)cc2O)cs1 | 46.1% | 39.2* | 112.4* | 136.6% | -34.9% | 13.6%
c1cc2c(c(NCc3ccncc3)c1)CCCC2 | -5.9% | -7.0 | -8.8 | 10.4µM* | -7.6% | nt
CCOC(=O)C1(Cc2ccccc2)CCCN(C(=O)C=C(C)C)C1 (centres undefined) | 0.0% | 24.2* | 86.0* | ? | -4.5% | 74.4%
COc1cc(-c2ccc3cc(OC)c(OC)c(OC)c3c2)cc(OC)c1OC | -8.3% | nt | nt | nt | nt | nt
Nc1ccccc1Nc1cc(-c2ccccc2)nn1-c1ccccc1 | ? | 18.4* | 47.9 | 4.3% | 10.4% | ?
O=C(CO/N=C1\CCCc2nonc21)Nc1ccccc1Cl | 0.4% | 9.6 | 18.2 | ? | -18.5% | -28.3%
CCN(CC)c1ccc(NC(=O)CN2CCN(CC(=O)Nc3ccccc3F)CC2)cc1 | -11.6% | -1.8 | -5.0 | 11.7µM* | 24.7% | 28.0%
CC(=O)c1cccc(Nc2nc(-c3cccc([N+](=O)[O-])c3)cs2)c1 | -2.7% | 38.2* | 103.3* | 52.5% | -32.5% | 55.4%
COc1ccccc1NC(=O)NC1(C(=O)N2CCC(C)CC2)CCCCC1 | 3.8% | -3.6 | -7.6 | -0.4% | 13.3% | 20.3%
O=C(c1ccco1)N(CCC(c1ccccc1)c1ccco1)Cc1ccccc1 (centres undefined) | ? | 1.2 | 18.9 | ? | -5.8% | 13.1µM*
CCOC(=O)C1(Cc2ccccc2Cl)CCN(S(=O)(=O)N(C)C)CC1 | -2.3% | 5.6 | 14.2 | -20.6% | -0.8% | -17.9%
CN(NC(=O)NN)c1ncc(C(F)(F)F)cc1Cl | 54.3% | -1.0 | 16.0 | -23.3% | 2.6% | ?
COc1ccc(S(=O)(=O)N2CCCOC2CNC(=O)C(=O)NC2CCCC2)cc1 (centres undefined) | -0.5% | 16.3 | 1.5 | -1.9% | -2.8% | -25.9%
CN1CCN(C(CNC(=O)C(=O)Nc2ccc3c(c2)OCCO3)c2ccc(F)cc2)CC1 (centres undefined) | 15.2% | nt | nt | ? | -0.3% | ?
CCCc1ccc(OC(=O)c2cccs2)cc1 | 12.2% | 22.2 | 2.8 | nt | -4.8% | 14.0%
CCOC(=O)Cc1csc(-n2sc3ccccc3c2=O)n1 | 62.7% | 38.1* | 32.7 | nt | -21.3% | nt
O=c1cc(O)c2sc(Nc3ccc(Cl)c(F)c3)nc2[nH]1 | -12.5% | -2.8 | 4.4 | 1.65µM* | 0.5% | 5.86µM*
O=C(OCC#CCSc1nnc(-c2ccncc2)o1)c1cccs1 | -6.3% | -1.0 | -3.7 | -7.6% | 24.0% | 11.7µM*
C=CCn1c(N/N=C/c2ccc(O)cc2)nc2ccccc2c1=O | 72.2% | 35.5* | 153.3* | 47.2% | -2.1% | 3.9%

Screening results from PubChem BioAssay.
